# Assay results reported in ChEMBL document CHEMBL4513216, “Probing the Open Global Health Chemical Diversity Library for Multistage-Active Starting Points for Next-Generation Antimalarials” (ACS Infect Dis, 2020).
# Hit rate of the full screen: of about 68,000 compounds, about 2,700 (4%) showed an effect of 50% or more. For the sample, strong results were picked, then their nearest neighbours and some compounds at random.
# Test system: Plasmodium berghei
# Test: Screen against P. berghei liver stage (PbLuc), transformed with Luciferase, at 2uM
# Type: functional, HepG2
# Conditions: tested at 2 uM
row,SMILES,INHIBITION
1,Cc1ncccc1NC(=O)C1=NOC2(CCN(Cc3nccs3)C2)C1 (centres undefined),16.87%
2,CCN(C)C[C@@H]1CN(S(=O)(=O)c2cccc(Cl)c2)C[C@@H]1CO,55.36%
3,CCN1CCN(C)C(=O)C12CCN(Cc1csc(C)n1)CC2,-66.6%
4,COc1ccc(C2=CCN(C(=O)C3CCCN(C(N)=O)C3)CC2)cc1 (centres undefined),-11.91%
5,COCCN1CCC(CNC(=O)C2(c3cc(C)cc(C)c3)CC2)CC1,39.72%
6,CCOc1nc2cnccc2n(CC(=O)NCCc2ccccc2)c1=O,28.85%
7,CCCn1nc2c(cc1=O)CN(Cc1cc(C)on1)CC2,-1.79%
8,CCC(=O)NC1CCCN(C(=O)Nc2cc(-c3ccccc3)on2)C1 (centres undefined),80.45%
9,CC(Cn1cncn1)NC(=O)Nc1ccc(COC2CCCC2)cc1 (centres undefined),1.01%
10,CCCNC(=O)C1(CC2CC(c3ccccc3OC)=NO2)CCOCC1 (centres undefined),51.57%
11,CCOCCC(=O)N(Cc1ccncc1)C(C)CC (centres undefined),-35.26%
12,CCOC(=O)NC(CNC(=O)c1ccccn1)CC(C)C (centres undefined),-15.54%
13,CN1C[C@@H](NC(=O)c2cc(F)cc(F)c2)C[C@H]1C(=O)NCc1ncc[nH]1,-7.68%
14,Cc1ncc(CN2CCOC(c3ccc(-c4ccccc4F)cn3)C2)s1 (centres undefined),48.08%
15,CN(C)C(=O)c1c[nH]nc1C1CCN(S(=O)(=O)c2cccc(Cl)c2)CC1,13.02%
16,O=C(c1ccco1)N1Cc2cnn(CC3CC3)c2C(COCC2CC2)C1 (centres undefined),14.09%
17,COc1cccc(-c2cc(C3CCCNC3)ccn2)c1 (centres undefined),17.29%
18,CSCC(=O)N[C@H]1CN(CC2CCOCC2)C[C@@H]1c1ccccc1,37.15%
19,O=C1C(NS(=O)(=O)c2ccc(F)cc2)CCN1Cc1ccccc1 (centres undefined),38.76%
20,CCN(CC1CCCO1)C(=O)Nc1ccc(F)cc1OC (centres undefined),22.1%
21,COCCn1c2c(ccc1=O)CC(NC(=O)c1cscn1)CC2 (centres undefined),-25.4%
22,O=C(c1ccc(Cl)cc1)N1CCC(N2CCCNC2=O)CC1,27.54%
23,NC(=O)N1CCCC1COC(=O)c1ccc(F)cc1Br (centres undefined),6.47%
24,COc1ccc(NC(=O)N2CCCC2c2ccco2)cc1OC (centres undefined),-28.88%
25,OCCN1CC2(CCN(c3ccccc3)C2)C1,-55.62%
26,CC(C)(C)C(=O)NCCC(=O)NS(=O)(=O)c1ccc2c(c1)OCCO2,73.37%
27,CC(C)Oc1ncccc1CNC(=O)N1CCOCC1,-10.84%

row,SMILES,INHIBITION
1,CC(C)N1CCCC(Cc2nccnc2Cl)C1 (centres undefined),-47.18%
2,c1nc(N2CCCC2Cn2cncn2)c2sccc2n1 (centres undefined),-48.41%
3,CCCS(=O)(=O)N1CCC2(CCN(Cc3cccc(F)c3)C2=O)C1 (centres undefined),-25.61%
4,CCOc1ccccc1CNC(=O)N(CC)C(C)c1cccnc1 (centres undefined),21.97%
5,COCCNC1(c2ccc(Cl)cc2)CCOCC1,60.9%
6,FC(F)(F)c1ccc(-c2c[nH]c([C@@H]3COCCN3)n2)cc1,64.99%
7,CC(C)(C)C(=O)NCCC(=O)N1CCC(Nc2cccnn2)CC1,-27.69%
8,CCc1nccn1-c1cncc(C2CCCN2)n1 (centres undefined),-21.99%
9,Cc1cc(Cl)ccc1C(=O)N1C[C@H](C2CC2)[C@@H](N)C1,60.42%
10,COCCN1CCCC(O)(CN2CCCN(c3ncccn3)CC2)C1=O (centres undefined),31.35%
11,CCN(CC)C1CCN(C(=O)NCc2nncn2CC)CC1,55.52%
12,O=C1CCCN1Cc1nnc2n1CCN(Cc1ccoc1)CC2,-11.91%
13,CN1CCN(Cc2cn3c(n2)CN(C2CCOCC2)CC3)CC1,20.01%
14,COc1c(CNCc2ccc(C(=O)N(C)C)cc2)c(C)nn1C,-11.71%
15,Cc1cc(C)nc(N2CCC(Cn3cc(C(N)=O)cn3)CC2)n1,0.93%
16,CC(C)CC(C#N)NC(=O)COC1CCCCC1 (centres undefined),30.23%
17,C[C@H]1C[C@H]2CN(C(=O)CCOc3ccccc3)CC[C@H]2O1,-12.84%
18,CCN1CC2(CCN(CC3CCCO3)CC2)OC1=O (centres undefined),6.85%
19,Cc1nn(CCC#N)c(C)c1CCC(=O)N(C(C)C)C1CC1,52.6%
20,c1cnc(N2CCC3(CC2)CN(CC2CC2)c2ccccc23)nc1,-59.24%
21,CC(C)c1cc(NC(=O)CNC2CCCN(c3cccnn3)C2)on1 (centres undefined),53.98%
22,CCn1ccnc1CN(C)CC1CCCN1c1cccnn1 (centres undefined),55.52%
23,COCCN(Cc1nccs1)C(=O)c1cc(-c2ccc(C)o2)n[nH]1,52.98%
24,O=C(Nc1cccnc1)[C@@H]1C[C@H]2OCC[C@H]2N(Cc2nccs2)C1,1.06%
25,CCCN1CCCn2c(nc(CNC(=O)c3ccsc3)cc2=O)C1,-2.19%
26,Cc1cn2c(n1)CCC(NC(=O)c1cc(Br)cn1C)C2 (centres undefined),-2.1%
27,CCc1ncc(C(=O)N2CCCN(C3CCCCC3)CC2)cn1,-35.1%
